Data from PubChem BioAssay (NCATS).
Records with an inconclusive call do not appear. Where a structure was tested more than once in an assay, its records may differ in their call. The source made the active and inactive calls. Unless noted, calls follow the shape of the dose curve; as a rule, active = well fitted curve in the direction sought with a large enough effect; inconclusive = small, poorly fitted or top-dose-only effect, or another doubt; inactive = no such curve, though single readings can be large; an effect the other way counts as inactive or inconclusive.

How the values were obtained:
[1] = qHTS for inhibitors of adenylyl cyclases using a fission yeast platform: a pilot screen against the NCATS LOPAC library (AID 1347410);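 also: plate controls were DMSO vehicle for no effect and DPI positive control for full effect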
Outline: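 Inhibition of GNAS-stimulated AC9 activity in S. pombe was inferred from derepression of a PKA-repressed fbp1-GFP reporter, measured as cytometric fluorescence after 18 h at 30C with compounds at up to 57 µM.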

[2] = Validation qHTS assay for inhibitors of Activation Induced Cytidine Deaminase (AID): UDG Counterscreen signal (AID 1347427); also: 0% is about no effect
Outline: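 Counterscreen read of UDG activity (2 U/mL, 4/3x) in the FRET deamination format with AID (1 uM, 4/3x), DJC20/DJC23 substrates (250 nM, 4x), 4 h at room temperature. NaOH stop, fluorescence at 560 ex/665 em.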

[3] = target: Single-stranded DNA cytosine deaminase (Homo sapiens) (UniProt Q9GZX7); test: Validation qHTS assay for inhibitors of Activation Induced Cytidine Deaminase (AID): AID signal (AID 1347429); also: potency is read from the fitted curve at half-maximal effect
Outline: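 Fluorescence at 540 nm excitation and 590 nm emission reports ssDNA cytosine deamination by AID, with UDG in the same well. Compound-treated reactions ran 4 hr at room temperature with DJC20/DJC23 substrate, followed by 30 min NaOH treatment.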

[4] = Primary qHTS for inhibitors of La Crosse Virus (LACV) - induced cell death in SH-SY5Y cells (AID 1508616); also: potency is read from the fitted curve at half-maximal effect
Outline: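 Protection against LACV-induced cell death is scored in SH-SY5Y cells exposed to compounds and virus (0.01 MOI) for 6 days. Data normalized to virus-infected DMSO wells and virus-free DMSO wells.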

[5] = target: Calcium and integrin-binding protein 1 (Homo sapiens) (UniProt Q99828); test: Validation qHTS for Identification of Calcium Integrin Binding protein 1 (CIB1) Competitor (AID 1508618); also: % is scaled to controls: 0 for no effect and ±100 for the full control effect
Outline: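 In this qHTS validation, the LOPAC set (up to 114 uM) was tested for blocking CIB1 binding to a fluorescein-tagged alphaIIb peptide, with FP detection at 480/540 nm.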

Papain (Carica papaya) = Papain (Carica papaya) (UniProt P00784); test: Primary qHTS assay for inhibitors of the protease papain (AID 1645873);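 also: papain turnover of Z-FR-AMC read as the AMC fluorescence gain over 10 min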; also: potency is read from the fitted curve at half-maximal effect
[6] = Cell Viability qHTS for small molecule stabilizers of the endoplasmic reticulum resident proteome (AID 1508629); conditions: cell viability counter-screen, 100 nM thapsigargin for final 4 h;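 also: human SH-SY5Y neuroblastoma cells carrying the GLuc-SERCaMP reporter; compound exposure about 46 h in total before the viability read; % is scaled to controls: 0 for no effect and ±100 for the full control effect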
[7] = Primary qHTS for small molecule stabilizers of the endoplasmic reticulum resident proteome: Secreted ER Calcium Modulated Protein (SERCaMP) assay (AID 1508630); also: potency is read from the fitted curve at half-maximal effect
Outline: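 GLuc-SERCaMP-expressing SH-SY5Y cells, pretreated 16 h with compound, are challenged with thapsigargin to empty ER calcium stores; after 4 h, coelenterazine is added directly to the medium and luminescence is imaged.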

[8] = target: Cytochrome P450 2D6 (Homo sapiens) (UniProt P10635); test: Cytochrome P450 family 2 subfamily D member 6 (CYP2D6) small molecule antagonists: luciferase biochemical (cell-free) qHTS assay (AID 1645840; active = well fitted curve in the direction sought with a large enough effect in the repeat runs; an effect the other way counts as inactive or inconclusive; also: nearly all actives have a fitted effect of over 55% in size; also: potency is read from the fitted curve at half-maximal effect)
Outline: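 P450-Glo luminescent screen: recombinant CYP2D6 enzyme–proluciferin substrate mix preincubated with compound 10 min at room temperature, then NADPH regeneration added for 1 h at room temperature. Detection reagent added for 20 min; luciferin light read as relative luminescence units.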

[9] = target: Cytochrome P450 2C9 (Homo sapiens) (UniProt P11712); test: Cytochrome P450 family 2 subfamily C member 9 (CYP2C9) small molecule antagonists: luciferase biochemical (cell-free) qHTS assay (AID 1645842; active = well fitted curve in the direction sought with a large enough effect in the repeat runs; an effect the other way counts as inactive or inconclusive; also: potency is read from the fitted curve at half-maximal effect; nearly all actives have a fitted effect of over 55% in size)
Outline: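 Luminescence, after 20 min with luciferin detection reagent, reflected CYP2C9 turnover during a 1 h NADPH-driven reaction at 37C. Enzyme-substrate mix contained 0.4% bovine serum albumin and was preincubated with compound 10 min at room temperature.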

[10] = target: Calcium and integrin-binding protein 1 (Homo sapiens) (UniProt Q99828); test: Primary qHTS for Identification of Calcium Integrin Binding Protein 1 (CIB1) Competitor (AID 1508620);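 also: GST tagged CIB1 binding a fluorescein labelled alphaIIb integrin peptide tracer; top concentration of the series differs between compounds; % is scaled to controls: 0 for no effect and ±100 for the full control effect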
Outline: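 Fluorescence polarization competition: GST-tagged CIB1 (1 uM final) preincubated with compound 15 min at room temperature, then FITC-labelled alphaIIb peptide (100 nM final) added. After 15 min at room temperature, polarization read at Ex 480/Em 540.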

[11] = Primary qHTS for inhibitors of nuclear receptor binding SET domain protein 2 (NSD2) in an isogenic RCH-ACV NSD2 p.E1099K mutant (9B) (AID 1645876); also: nearly all actives have a fitted effect of over 70% in size; also: potency is read from the fitted curve at half-maximal effect

Sequence of Papain (Carica papaya) (P00784 whole entry, looked up): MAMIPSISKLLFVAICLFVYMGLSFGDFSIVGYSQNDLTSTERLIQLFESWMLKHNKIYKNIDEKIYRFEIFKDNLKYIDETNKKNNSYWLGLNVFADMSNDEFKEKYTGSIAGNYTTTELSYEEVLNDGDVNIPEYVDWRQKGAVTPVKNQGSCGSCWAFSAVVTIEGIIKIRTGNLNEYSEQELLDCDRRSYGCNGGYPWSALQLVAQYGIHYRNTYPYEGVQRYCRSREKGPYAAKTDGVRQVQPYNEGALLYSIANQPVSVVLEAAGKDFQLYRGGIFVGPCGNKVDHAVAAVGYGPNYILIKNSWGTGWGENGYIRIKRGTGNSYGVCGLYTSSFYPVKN
Sequence of Calcium and integrin-binding protein 1 (Homo sapiens) (Q99828 whole entry, looked up): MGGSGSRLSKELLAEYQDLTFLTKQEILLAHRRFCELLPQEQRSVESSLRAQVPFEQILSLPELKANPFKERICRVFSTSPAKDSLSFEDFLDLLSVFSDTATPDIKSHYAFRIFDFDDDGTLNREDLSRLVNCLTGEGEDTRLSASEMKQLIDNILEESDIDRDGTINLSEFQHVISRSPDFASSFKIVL
Sequence of Single-stranded DNA cytosine deaminase (Homo sapiens) (Q9GZX7 whole entry, looked up): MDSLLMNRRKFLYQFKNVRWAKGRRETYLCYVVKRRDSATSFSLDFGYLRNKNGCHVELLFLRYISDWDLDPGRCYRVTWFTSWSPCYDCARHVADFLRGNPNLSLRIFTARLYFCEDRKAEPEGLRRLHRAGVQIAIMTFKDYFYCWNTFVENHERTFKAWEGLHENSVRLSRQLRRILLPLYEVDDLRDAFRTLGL
Sequence of Cytochrome P450 2D6 (Homo sapiens) (P10635 whole entry, looked up): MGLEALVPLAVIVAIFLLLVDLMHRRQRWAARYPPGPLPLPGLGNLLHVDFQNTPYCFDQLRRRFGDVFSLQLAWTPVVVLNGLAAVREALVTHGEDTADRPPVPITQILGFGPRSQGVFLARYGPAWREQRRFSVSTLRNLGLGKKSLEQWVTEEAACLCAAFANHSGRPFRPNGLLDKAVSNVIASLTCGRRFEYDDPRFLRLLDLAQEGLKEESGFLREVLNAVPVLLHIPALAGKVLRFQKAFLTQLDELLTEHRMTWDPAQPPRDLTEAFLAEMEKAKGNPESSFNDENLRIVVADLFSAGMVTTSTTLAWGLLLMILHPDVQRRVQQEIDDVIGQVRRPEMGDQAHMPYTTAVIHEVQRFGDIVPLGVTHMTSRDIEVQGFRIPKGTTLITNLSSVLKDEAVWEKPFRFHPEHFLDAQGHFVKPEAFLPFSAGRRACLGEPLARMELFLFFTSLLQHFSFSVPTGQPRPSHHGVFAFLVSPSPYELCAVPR
Sequence of Cytochrome P450 2C9 (Homo sapiens) (P11712 whole entry, looked up): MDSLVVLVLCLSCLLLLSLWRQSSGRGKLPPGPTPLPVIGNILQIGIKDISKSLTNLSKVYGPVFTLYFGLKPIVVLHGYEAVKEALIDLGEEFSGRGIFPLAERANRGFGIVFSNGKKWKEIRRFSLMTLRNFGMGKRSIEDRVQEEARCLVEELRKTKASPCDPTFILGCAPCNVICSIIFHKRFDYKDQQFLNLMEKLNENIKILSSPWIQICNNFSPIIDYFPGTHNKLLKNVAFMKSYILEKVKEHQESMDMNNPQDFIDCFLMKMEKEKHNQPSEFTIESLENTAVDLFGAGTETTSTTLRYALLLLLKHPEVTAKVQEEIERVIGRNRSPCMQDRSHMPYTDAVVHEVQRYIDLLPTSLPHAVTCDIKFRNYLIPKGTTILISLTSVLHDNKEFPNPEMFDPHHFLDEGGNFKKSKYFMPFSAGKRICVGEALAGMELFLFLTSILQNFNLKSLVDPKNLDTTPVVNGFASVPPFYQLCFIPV

N#C/C(=C\c1ccc(-c2cc(Cl)ccc2Cl)o1)C(=O)Nc1cccc2ncccc12
inactive: outcome [1] | Potency [2] | Potency [3] | Potency [4] | outcome [5] | Potency (Papain (Carica papaya))

CC(C)NC[C@@H](O)c1ccc(O)c(O)c1
inactive: outcome [1] | Potency [2] | Potency [3] | Potency [4] | Potency (Papain (Carica papaya))

N[C@@H](CC(=O)O)C(=O)O
inactive: outcome [1] | Potency [2] | Potency [3] | Potency [4] | Potency (Papain (Carica papaya))

Oc1ccccc1O
inactive: outcome [1] | Potency [2] | Potency [3] | max response [6] -15.9% | Potency (Papain (Carica papaya))
active: Potency [4] 2 µM | Potency [7] 25.1 µM

NCCCCC(=O)O
inactive: outcome [1] | Potency [2] | Potency [3] | Potency [4] | Potency [7] | Potency (Papain (Carica papaya))

C=CC(N)CCC(=O)O (stereo not drawn)
inactive: outcome [1] | Potency [2] | Potency [3] | Potency [4] | outcome [5] | Potency (Papain (Carica papaya))

CN1C2CCC1CC(OC(=O)C(O)c1ccccc1)C2 (stereo not drawn)
inactive: outcome [1] | Potency [2] | Potency [3] | Potency [4] | outcome [5] | Potency (Papain (Carica papaya))

N=c1ccn2c(n1)O[C@H]1[C@H](O)[C@@H](CO)O[C@H]12
inactive: outcome [1] | Potency [2] | Potency [3] | outcome [5] | Potency [7]

CC1(C)CCC=[N+]1[O-]
inactive: outcome [1] | Potency [2] | Potency [3] | Potency [4] | outcome [5] | Potency (Papain (Carica papaya))

Nc1ncnc2c1ncn2[C@@H]1O[C@H](COP(=O)(O)CP(=O)(O)OP(=O)(O)O)[C@@H](O)[C@H]1O
inactive: outcome [1] | Potency [2] | Potency [3] | Potency [4] | outcome [5] | Potency (Papain (Carica papaya))

NC(=S)c1ccc[n+]([C@@H]2O[C@@H](COP(=O)([O-])OP(=O)(O)OC[C@H]3O[C@@H](n4cnc5c(N)ncnc54)[C@H](OP(=O)(O)O)[C@@H]3O)C(O)C2O)c1 (stereo partly drawn)
inactive: outcome [1] | Potency [2] | Potency [3] | Potency [4] | outcome [5] | Potency (Papain (Carica papaya))

CC(C)NC[C@H](O)COc1cccc2[nH]ccc12
inactive: outcome [1] | Potency [2] | Potency [3] | Potency [4] | outcome [5] | Potency (Papain (Carica papaya))

CN1C2CC(OC(=O)[C@H](CO)c3ccccc3)CC1C1OC12 (stereo partly drawn)
inactive: outcome [1] | Potency [2] | Potency [3] | Potency [4] | Potency (Papain (Carica papaya))

CC(C)(C)c1ccc(S(=O)(=O)/C=C/C#N)cc1
inactive: outcome [1] | Potency [2] | Potency [3] | outcome [5] | Potency [7] | Potency (Papain (Carica papaya))

O=C(Nc1ccccc1)c1cc([N+](=O)[O-])ccc1Cl
inactive: outcome [1] | Potency [2] | Potency [3] | outcome [5] | max response [6] -26.2% | Potency (Papain (Carica papaya))

O=C(c1cc(O)c(O)c([N+](=O)[O-])c1)c1ccccc1F
inactive: outcome [1] | Potency [2] | Potency [3] | Potency [4] | Potency [7]

COC1=C(OC)C(=O)c2ccccc2C1=O
inactive: outcome [1] | Potency [4] | outcome [5] | Potency (Papain (Carica papaya))
active: Potency [3] 50.1 µM

C[N+]1(C)C2CC(OC(=O)[C@H](CO)c3ccccc3)CC1C1OC12 (stereo partly drawn)
inactive: outcome [1] | Potency [4] | outcome [5] | max response [6] 12%
1.12 µM (active) and inactive: Potency (Papain (Carica papaya))

COc1ccc2c(c1)CCC1C2CC[C@@]2(C)C1CC[C@@H]2NCCCCCCN1C(=O)CCC1=O (stereo partly drawn)
inactive: outcome [1] | Potency [2] | Potency [3] | outcome [5] | Potency [7] | Potency (Papain (Carica papaya))

O=[N+]([O-])c1ccc2c(c1)S(=O)(=O)C=C2
inactive: outcome [1] | Potency [2] | Potency [3] | Potency [7]

OC[C@H]1O[C@@H](n2cnc3c(NC4CCCCC4)ncnc32)[C@H](O)[C@@H]1O
inactive: outcome [1] | Potency [2] | Potency [3] | outcome [5] | Potency [7] | Potency (Papain (Carica papaya))

CCCCN(CC)c1nc(C)nc2c1c(C)cn2-c1c(C)cc(C)cc1C
active: Potency [9] 12 µM
inactive: outcome [1] | outcome [5] | Potency [8] | Potency (Papain (Carica papaya))

C=C[C@H]1CN2CC[C@@H]1C[C@@H]2[C@@H](O)c1ccnc2ccc(OC)cc12
inactive: outcome [1] | Potency [4]

O=c1cc(-c2ccccc2)oc2c(O)c(O)ccc12
inactive: outcome [1] | outcome [5] | Potency (Papain (Carica papaya))

CCNc1nc2c(ncn2[C@H]2C[C@H](O)[C@@H](CO)O2)c(=O)[nH]1
inactive: outcome [1] | outcome [5] | Potency [10] | Potency (Papain (Carica papaya)) | Potency [11]

Cn1ncc(S(=O)(=O)Cc2ccccc2)c(Br)c1=O
inactive: outcome [1] | Potency [2] | Potency [3] | outcome [5] | Potency (Papain (Carica papaya))

COC(=O)C1=C(C)NC(C)=C(C(=O)OC)C1c1cccc(NC(=O)NCCCN2CCC(c3cccc(OC)c3)CC2)c1
inactive: outcome [1] | outcome [5] | Potency (Papain (Carica papaya))
active: Potency [8] 4.25 µM | Potency [11] 4.59 µM

COc1ccccc1CN[C@@H]1CCCN[C@@H]1c1ccccc1
inactive: outcome [1] | outcome [5] | Potency (Papain (Carica papaya))

Nc1nc(Cl)nc2c1ncn2[C@@H]1O[C@H](COP(=O)(O)OP(=O)(O)OP(=O)(O)O)[C@@H](O)[C@H]1O
inactive: outcome [1] | Potency [2] | Potency [3] | outcome [5] | Potency [7] | Potency (Papain (Carica papaya))

CCCCC#Cc1nc(NC)c2ncn([C@@H]3O[C@H](CO)[C@@H](O)[C@H]3O)c2n1
inactive: outcome [1] | Potency [2] | Potency [3] | outcome [5] | Potency [7] | Potency (Papain (Carica papaya))
